Results filed as inconclusive are left out. Active and inactive are the calls of the source. Calls follow the shape of the full dose curve.
Potency is read from the fitted curve at half-maximal effect.

This test in a line: Cell Viability - HepG2 (AID 433).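 Also: potency for ATP loss meaning cytotoxicity.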 The conditions noted are these: qHTS. From the text: NIH Chemical Genomics Center [NCGC]
NIH Molecular Libraries Screening Centers Network [MLSCN]
National Institutes of Environmental Health Sciences [NIEHS]
National Toxicology Program [NTP]
We have developed a 1536-well cell-based assay for quantitative high throughput screening (qHTS) against a number of cell lines to determine in vitro cytotoxicity of small molecules. This particular assay uses the HepG2 cell line which is derived from hepatocellular carcinoma.
NCGC Assay Protocol Summary:
The CellTiter-Glo luminescent cell viability assay (Promega) is a homogeneous method to measure the number of viable cells in culture. The end point readout of this assay is based on quantitation of intracellular ATP, an indicator of metabolic activity, using the luciferase reaction. Luciferase catalyzes the oxidation of beetle Luciferin to oxyluciferin and light in the presence of ATP. The luminescent signal is proportional to amount of ATP present.
Using the CellTiter-Glo luminescent cell viability assay, the amount of cellular ATP was measured in the HepG2 cell line with complete culture medium following compound treatment for 40 hours. The assay was performed in opaque white Kalypsys 1536-well plates. In the screen, tamoxifen and doxorubicin were used as positive controls. Library compounds were measured for their ability to cause acute toxicity in the cell line, as reflected by a decrease in intracellular ATP levels, in a concentration-dependent manner. Data were normalized to the controls for basal activity (DMSO only) and 100% inhibition (100 uM tamoxifen). AC50 values were determined from concentration-response data modeled with the standard Hill equation.
qHTS protocol fo CellTiter Glo HepG2 cellular assay
[Step] [Parameter] [Value] [Description]
1. Reagent; 5 uL; 1500 HepG2 cells/well
2. Time; 5 hr; 37 °C incubation
4. Controls; 23 nL; Tamoxifen 0.34 uM to 100 uM & Doxorubicin 0.02 nM to 100 uM
5. Time; 40 hr; 37 °C incubation
6. Reagent; 5 uL; CellTiter Glo reagent
7. Time; 20 min; Room Temperature
8. Detection; Luminescence; Viewlux plate reader
Keywords: cell viability, cytotoxicity, HepG2 cell line, luminescence, NTPHTS, NTPHTS_NCGC, NIEHS, EPA, DSSTox, MLSMR, MLSCN, NIH Roadmap, qHTS, NCGC
For orientation: Quantitative high-throughput screening tests each substance at several concentrations.
With `O=C(O)c1cc(Cl)ccc1Cl`, the Potency is > 92 µM (inactive).

Take `Clc1ccc(Cl)c(Cl)c1`: the Potency was > 92 µM (inactive).

As for `CC1CC(=O)O1` (stereo not given), the Potency is > 92 µM (inactive).

Take `ClC(Cl)Br`: the Potency was > 92 µM (inactive).

With `O=[N+]([O-])c1ccc2c3c(cccc13)CC2`, the Potency was > 92 µM (inactive).

For the compound `O=[N+]([O-])c1ccc(O)c([N+](=O)[O-])c1`, the Potency is > 92 µM (inactive).

For the compound `Nc1ncc([N+](=O)[O-])s1`, the Potency is > 92 µM (inactive).

In the case of `Nc1ccc2ccccc2c1`, the Potency was > 92 µM (inactive).

Turning to `O=C(O)CBr`, the Potency was > 92 µM (inactive).

Turning to `CCCCC#N`, the Potency is > 92 µM (inactive).

As for `Cl/C=C/Cl`, the Potency is > 92 µM (inactive).

As to `CC(=O)CCC(C)=O`, the Potency is > 92 µM (inactive).

Turning to `CN(C)c1ccc(N(C)C)cc1`, the Potency was > 92 µM (inactive).

As to `Clc1ccccc1`, the Potency is > 92 µM (inactive).

Regarding `OCCBr`, the Potency is > 92 µM (inactive).

Consider `CCCCCCCCCCCOC(=O)c1ccccc1C(=O)OCCCCCCCCCCC`, for which the Potency was > 92 µM (inactive).

Take `Oc1cc(Cl)ccc1Cl`: the Potency is > 92 µM (inactive).

Turning to `C=CCBr`, the Potency is > 92 µM (inactive).

Turning to `Cc1cc(C)cc(OP(=O)(Oc2cc(C)cc(C)c2)Oc2cc(C)cc(C)c2)c1`, the Potency was > 92 µM (inactive).

As to `CCOC(=O)CC(SP(=O)(OC)OC)C(=O)OCC` (stereo not given), the Potency was > 92 µM (inactive).

Take `ClCCOCOCCCl`: the Potency was > 92 µM (inactive).

For the compound `C/C=C/CC#N`, the Potency is > 92 µM (inactive).

In the case of `c1ccc(Nc2ccc(Nc3ccccc3)cc2)cc1`, the Potency is > 92 µM (inactive).

Regarding `ClCC(Cl)Cl`, the Potency is > 92 µM (inactive).

Regarding `Cl/C=C/CCl`, the Potency was > 92 µM (inactive).

With `CCCCC(CC)COC(=O)c1ccc(C(=O)OCC(CC)CCCC)c(C(=O)OCC(CC)CCCC)c1` (stereo not given), the Potency was > 92 µM (inactive).

As to `CCCCOC(C)=O`, the Potency is > 92 µM (inactive).

Take `ClC=CCl`: the Potency was > 92 µM (inactive).

For `COc1c(C(C)(C)C)cc([N+](=O)[O-])c(C)c1[N+](=O)[O-]`, the Potency is > 92 µM (inactive).

Consider `Cc1ccc(N=C=O)cc1N=C=O`, for which the Potency is > 92 µM (inactive).

`CC12CC1(C)C(=O)N(c1cc(Cl)cc(Cl)c1)C2=O` (stereo not given): the Potency is > 92 µM (inactive).

With `O=C(O)CCl`, the Potency is > 92 µM (inactive).

For the compound `CC(C)(C)c1ccccc1O`, the Potency was > 92 µM (inactive).

Consider `CN(C)C(=O)Nc1cccc(C(F)(F)F)c1`, for which the Potency was > 92 µM (inactive).

With `N#CC(O)c1ccccc1` (stereo not given), the Potency is > 92 µM (inactive).

As for `C=CC(=O)OCCO`, the Potency was > 92 µM (inactive).

Take `O=Cc1ccc(Cl)cc1Cl`: the Potency was > 92 µM (inactive).

Turning to `O=[N+]([O-])c1cccc(CCl)c1`, the Potency was > 92 µM (inactive).

Regarding `CCCCCCCCCCCCCl`, the Potency was > 92 µM (inactive).

Regarding `Nn1cnnc1`, the Potency was > 92 µM (inactive).

The record behind these values is PubChem BioAssay (NCATS).
